± gives the standard deviation of the averaged measurements.
Columns and labels:
Test in all cases: cell proliferation (confluence) relative to DMSO control; higher = less growth inhibition
Details in all cases: 5 uM; 6 d
BT549 = test system: BT549
How it was run: (§1)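 Each epigenetic chemical probe, dissolved in DMSO, was tested at a final 5 μM for 6 d on triple-negative breast cancer cell lines plated at 500 cells per well in 384-well plates. Every plate held four replicate wells per probe alongside DMSO-only wells. Confluence was read by IncuCyte ZOOM phase-contrast imaging and normalised to the DMSO-only wells.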

CAL120 = test system: CAL120
How it was run: as §1

HCC1143 = test system: HCC1143
How it was run: as §1

HCC1395 = test system: HCC1395
How it was run: as §1

HCC153 = test system: HCC153
How it was run: as §1

HCC1806 = test system: HCC1806
How it was run: as §1

HCC38 = test system: HCC38
How it was run: as §1

HCC70 = test system: HCC70
How it was run: as §1

Hs578-T = test system: Hs578-T
How it was run: as §1

MB157 = test system: MB157
How it was run: as §1

SUM149-PT = test system: SUM149-PT
How it was run: as §1

SUM159-PT = test system: SUM159-PT
How it was run: as §1

Row | Compound | cell proliferation (BT549) | cell proliferation (CAL120) | cell proliferation (HCC1143) | cell proliferation (HCC1395) | cell proliferation (HCC153) | cell proliferation (HCC1806) | cell proliferation (HCC38) | cell proliferation (HCC70) | cell proliferation (Hs578-T) | cell proliferation (MB157) | cell proliferation (SUM149-PT) | cell proliferation (SUM159-PT)
1 | CCCc1cc(C)[nH]c(=O)c1CNC(=O)c1cc(-c2ccc(N3CCN(C(C)C)CC3)nc2)cc2c1cnn2C(C)C | 21 ± 7.7% | 85.5 ± 11% | 98.86 ± 0.59% | 99.88 ± 0.14% | 91.8 ± 4.8% | 92.4 ± 6.9% | 99.93 ± 0.072% | 80 ± 8.9% | 97 ± 2% | 46.2 ± 22% | 11.5 ± 5.8% | 99.997 ± 0.002%
2 | O=C([C@@H](Cc1cccc(C(F)(F)F)c1)NS(=O)(=O)c1cc(F)c2c(c1)CCNC2)N1CCCC1 | 98.6 ± 1.6% | 97.2 ± 1.3% | 97.9 ± 1.8% | 99.978 ± 0.021% | 79.2 ± 12% | 86.9 ± 14% | 99.44 ± 0.59% | 96.1 ± 2.5% | 94.3 ± 4.3% | 82.3 ± 15% | 87.4 ± 7.1% | 99.992 ± 0.0088%
3 | CCN(C(=O)CO)[C@H]1CN(/C(=N\C#N)Nc2cccc(OC(F)F)c2)N=C1c1ccc(Cl)c(Cl)c1 | 99.63 ± 0.31% | 90.8 ± 2.4% | 99.11 ± 0.44% | 99.957 ± 0.033% | 82.4 ± 4.8% | 99.79 ± 0.11% | 99.79 ± 0.12% | 90.8 ± 8.2% | 98.67 ± 0.29% | 78.6 ± 8.9% | 75.9 ± 10% | 99.999 ± 0.002%
4 | COc1cc2c(NC3CCN(C(C)C)CC3)nc(C3CCCCC3)nc2cc1OCCCN1CCCC1 | 99.51 ± 0.12% | 81.6 ± 8.8% | 98.93 ± 0.9% | 99.3 ± 0.76% | 89 ± 4.7% | 99.53 ± 0.2% | 99.86 ± 0.072% | 98.64 ± 0.65% | 98.1 ± 1.1% | 67.8 ± 16% | 91.8 ± 8.8% | 99.996 ± 0.0018%
5 | COc1ccccc1S(=O)(=O)Nc1ccc2c(c1)CN(C)C(=O)N2 | 95.7 ± 1.4% | 50.1 ± 11% | 97.21 ± 0.84% | 98.12 ± 0.25% | 59.7 ± 1.8% | 38.5 ± 27% | 35.2 ± 7.6% | 81.7 ± 7.9% | 47.7 ± 1.6% | 50.9 ± 5.5% | 20.8 ± 3.4% | 97.92 ± 0.3%
6 | CC(C)N(CCCNC(=O)Nc1ccc(C(C)(C)C)cc1)C[C@H]1O[C@@H](n2cc(Br)c3c(N)ncnc32)[C@H](O)[C@@H]1O | 99.955 ± 0.014% | 98.5 ± 1.1% | 99.74 ± 0.16% | 99.977 ± 0.024% | 85.8 ± 4.9% | 99.862 ± 0.055% | 99.891 ± 0.042% | 93.6 ± 4.6% | 96.1 ± 1.3% | 89.1 ± 3.2% | 76 ± 6.9% | 99.997 ± 0.0024%
7 | CCCc1cc(C)[nH]c(=O)c1CNC(=O)c1cc(-c2ccnc(N3CCN(C)CC3)c2)cc2c1cnn2C(C)C | 99.876 ± 0.081% | 94.6 ± 4% | 99.63 ± 0.27% | 99.992 ± 0.007% | 88.3 ± 2.3% | 99.64 ± 0.32% | 99.73 ± 0.33% | 97.6 ± 2.6% | 97.34 ± 0.48% | 95.1 ± 5.6% | 61.1 ± 10% | 99.976 ± 0.033%
8 | COc1c(C)cc(NC(=O)c2nn(Cc3ccc(F)cc3)c3c2CN(C(=O)c2ccc[nH]2)C[C@]3(C)C(N)=O)cc1C | 95.2 ± 2.6% | 98.5 ± 1.5% | 97.72 ± 0.68% | 99.916 ± 0.05% | 56.1 ± 5.2% | 76.3 ± 3.2% | 99.26 ± 0.96% | 99.43 ± 0.33% | 98.56 ± 0.55% | 93.7 ± 9.7% | 75.6 ± 20% | 99.971 ± 0.051%
9 | COc1cc2c(cc1OCCCN1CCCC1)N=C(N)C21CCC1 | 99.32 ± 0.28% | 83.1 ± 6.3% | 95.6 ± 3.2% | 99.981 ± 0.027% | 80.7 ± 2.8% | 99.41 ± 0.36% | 98.89 ± 0.42% | 96.5 ± 3.6% | 92.3 ± 4.1% | 72.5 ± 12% | 78.6 ± 16% | 99.951 ± 0.031%
10 | O=C(NC[C@H](O)CN1CCc2ccccc2C1)c1ccnc(NC2CCC2)c1 | 81.4 ± 7.7% | 90 ± 7.5% | 75.1 ± 4.7% | 99.47 ± 0.48% | 37.2 ± 9.6% | 37.5 ± 4.5% | 67.8 ± 1.2% | 95 ± 2% | 89.7 ± 4.3% | 66.5 ± 2.1% | 36.7 ± 2.9% | 99.876 ± 0.038%
11 | O=C(c1ccc(C(=O)N2CCC(N3CCCC3)CC2)c(Nc2ccccc2)c1)N1CCC(N2CCCC2)CC1 | 99.63 ± 0.2% | 95.4 ± 2.1% | 99.64 ± 0.16% | 99.874 ± 0.068% | 89.5 ± 3.3% | 99.832 ± 0.085% | 99.81 ± 0.17% | 99.24 ± 0.6% | 98.8 ± 0.39% | 99.13 ± 0.32% | 89.4 ± 9.2% | 99.998 ± 0.0015%
12 | Cc1nnc2c3ccccc3c(N[C@@H](C)[C@H](c3ccccc3)N(C)C)nn12 [L-moses] | 98.1 ± 1.5% | 99.22 ± 0.67% | 97.14 ± 0.68% | 99.898 ± 0.059% | 60.8 ± 6% | 81.2 ± 6.2% | 99.61 ± 0.29% | 96.2 ± 2.5% | 87 ± 19% | 98.5 ± 1.9% | 75.8 ± 11% | 99.952 ± 0.041%
13 | CN(C)[C@H]1CN(C2CCc3cccc(F)c32)C[C@@H]1c1ccc(N2CCN(S(C)(=O)=O)CC2)cc1 (some centres not stated) | 99.839 ± 0.071% | 91.9 ± 3.3% | 99.22 ± 0.33% | 99.91 ± 0.14% | 83.7 ± 2.5% | 99.14 ± 0.58% | 99.71 ± 0.21% | 82.3 ± 13% | 97.33 ± 0.62% | 91.6 ± 4.3% | 87.8 ± 10% | 99.996 ± 0.0017%
14 | CCOC(=O)CCNc1cc(N2CCc3ccccc3CC2)nc(-c2ccccn2)n1 | 28.2 ± 3.8% | 22.3 ± 2.1% | 60.8 ± 4.6% | 40.6 ± 9.5% | 21.3 ± 3.7% | 27.9 ± 4.9% | 23.1 ± 5% | 66 ± 12% | 68.5 ± 11% | 33.6 ± 8.3% | 10.2 ± 3.8% | 94.72 ± 0.36%
15 | Cn1cc(CCn2cnc(-c3cnn(C)c3)c2-c2ccc(C#N)cc2)cn1 | 98.99 ± 0.43% | 97.56 ± 0.71% | 98.1 ± 2.2% | 99.977 ± 0.017% | 58.1 ± 13% | 76.7 ± 11% | 99.38 ± 0.67% | 85.1 ± 8.9% | 97.89 ± 0.77% | 62.6 ± 28% | 92.6 ± 3.4% | 99.988 ± 0.012%
16 | CCCOc1ccn2c(C(C)=O)cc(-c3ccccc3S(C)(=O)=O)c2c1 | 99.1 ± 0.35% | 99.03 ± 0.55% | 98.2 ± 1% | 99.968 ± 0.022% | 53 ± 5.5% | 81.9 ± 6.8% | 99.1 ± 0.59% | 92.2 ± 7.6% | 97.6 ± 0.9% | 76.8 ± 20% | 88.7 ± 8.8% | 99.983 ± 0.013%

Reference: the supplement of paper PMC9337992
